Compound activity: PubChem BioAssay, several laboratories
CHOP inh: inhibitors of CHOP induction in ER stress response; actives 3.8% (n = 220,000); inhibition, % at 10 µM; CHO-K1 CHOP-promoter luciferase, tunicamycin-induced, 15-18 h; AID 2732;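 active = compounds that reduced the stress-induced luciferase reporter signal by more than about 70% of percent inhibition, limit read from the data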
RAM inhibit: inhibitors of the yeast RAM network. actives 1.8% (n = 190,000). inhibition, % at 50 µM. S. cerevisiae dse1pr::URA3 reporter, 5-FOA growth OD615, 2 d; analog-sensitive cbk1-as2 kinase mutant strain. AID 868;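 active = inhibition above a set limit, 3 SD over mean compound inhibition, cut at about 8.4% in these data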;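 also: inhibition rescues growth on 5-FOA so higher OD means more RAM inhibition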
L major viab: Leishmania major promastigote growth inhibition; Leishmania major promastigotes, resazurin fluorescence viability; inhibition, % at 10 µM; actives 9% (n = 200,000); in the data active = inhibition above about 50%;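 also: promastigotes grown with compound for 44 hours at 28 °C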
WT yeast gro inh: growth inhibition of WT yeast, mitochondrial fusion screen; mitochondrial fusion phenotypic screen, WT strain; inhibition, % at 10 µM; actives 2.1% (n = 190,000); AID 1362; in the data active = inhibition above about 58%; tested in S. cerevisiae
Hits are given with their value; - = inactive; . = no result shown. An excerpt weighted towards active compounds, which were near 13% of everything screened.

SMILES | CHOP inh | RAM inhibit | L major viab | WT yeast gro inh
Cc1ccccc1CN(C)CC(=O)Nc1ccccc1-c1ccccc1 | - | - | - | 78.9
CCc1ccc(-c2nc(CSCC(=O)N3CCN(c4ccccn4)CC3)c(C)o2)cc1 | 86 | - | - | -
Cc1ccc(-c2cc(C(F)F)n3ncc(C(=O)N4CCc5ccccc54)c3n2)cc1 | - | - | - | -
C=CCOc1ccc(C2C(C#N)=C(N)N(Nc3ccccc3)C3=C2C(=O)CCC3)cc1OC (configuration not stated) | - | - | 96 | -
O=C(C(=O)N1CCN(c2cccc(Cl)c2)CC1)N1CCCCC1 | - | - | - | -
O=C(Oc1ccc(C(=S)N2CCC(O)CC2)cc1)c1ccc(Cl)cc1 | - | - | - | -
CCOC(=O)c1cnc(-n2nc(C)cc2C)nc1NC(C)c1ccccc1 (configuration not stated) | - | - | 96 | -
CCN(CC)S(=O)(=O)c1ccc(N2CCOCC2)c(NC(=O)c2cnccn2)c1 | - | - | - | -
O=C(/C(=C/O)N=Nc1ccccc1)c1ccncc1 | - | . | - | -
CC(=O)N1CCC(=NNC(=O)c2cccs2)CC1 | - | - | - | -
C=CCn1c(NCc2ccc3c(c2)OCO3)nc2ccccc21 | - | - | 98 | -
CCN(CC)S(=O)(=O)c1ccc(N2CCOCC2)c(NC(=O)C(C)(C)C)c1 | - | . | . | .
O=S(=O)(Nc1nc2ccccc2nc1NCC1CCCO1)c1cccc(Cl)c1 (configuration not stated) | - | . | . | .
CCCCN(C(=O)Cn1ncc(Cl)c(Cl)c1=O)c1c(N)n(CC(C)C)c(=O)[nH]c1=O | - | . | . | .
CCOC(=O)N1CCN(C(=O)c2ccc3c(c2)sc2nc(-c4ccc(OC)cc4)cn23)CC1 | - | - | 98 | -
CC(C)C(=O)N=C1SC2CS(=O)(=O)CC2N1Cc1ccc(Cl)cc1 (configuration not stated) | - | . | . | .
O=C(Nc1ncc(Cc2ccc(C(F)(F)F)cc2)s1)c1ccc(-c2cccc([N+](=O)[O-])c2)o1 | - | - | 90 | -
CN(C)c1ccc(N=Cc2ccco2)cc1 | - | - | 71 | -
O=C(Nc1ccc(CN2CCOCC2)cc1)c1ccc(-c2cccc(Cl)c2)o1 | - | - | 99.4 | -
CCCCOC(=O)c1ccc(NC(=S)NC(=O)c2c(Cl)cnn2CC)cc1 | - | - | - | -
CC(C)(C)c1ccc(CN2N=C(/C=C/c3ccccc3)CCC2=O)cc1 | - | 9.8 | - | 72
O=C1OC(C(=O)NCc2ccccc2)Cc2ccccc21 (configuration not stated) | - | - | - | -
CCCN1Cc2cccc(C(=O)Nc3ccc(-c4nc5ccccc5[nH]4)cc3)c2C1=O | 75.3 | - | - | -
Cn1cc(CN2CCCC(CO)(Cc3cccc(Cl)c3)C2)cn1 (configuration not stated) | - | - | 81.2 | -
COC(=O)c1c(NC(=O)c2ccccc2)sc2c1CC(C)(C)OC2 | - | - | - | -
SMILES | CHOP inh | RAM inhibit | L major viab | WT yeast gro inh
CCCC(=O)Nc1ccccc1-c1nnc(SCC)[nH]c1=O | - | . | . | .
Cc1cccc(Cc2nnc(CCC(=O)N(C)C3CCOC3)o2)c1 (configuration not stated) | - | - | - | -
Cc1ccc(NC(=O)/C=C/c2ccc([N+](=O)[O-])s2)cc1 | - | - | 97.0 | -
CC(C)C(=O)NNC(=O)CSc1nnnn1C(C)C | - | - | - | -
CC(C)(CO)Nc1nc(Nc2ccccc2)nc(Nc2ccccc2)n1 | - | - | 74 | -
CCOC(=O)C1(Cc2cccc(OC)c2)CCN(Cc2cnc(SC)nc2)CC1 | - | - | 82 | -
O=S(=O)(Nc1cc(C(F)(F)F)ccc1N1CCOCC1)c1ccc2ccccc2c1 | - | - | - | -
C=CCc1ccccc1OCC(O)CNC (configuration not stated) | - | - | - | -
CCNS(=O)(=O)c1ccc(NS(=O)(=O)c2cc(C)ccc2C)cc1 | - | - | - | -
CC(C)C(=O)N(c1ccc2oc(=O)sc2c1)S(=O)(=O)c1cccs1 | - | - | - | -
O=C(Nc1cc(Br)ccc1O)c1cnn2c(C(F)F)cc(C3CC3)nc12 | - | - | 51 | -
Brc1cccc(/C=N/Nc2nc(N3CCCCC3)nc(N3CCCCC3)n2)c1 | - | - | 52 | -
Cc1ccc(S(=O)(=O)/N=C2/NC(=O)/C(=C/c3ccc(Br)o3)S2)cc1 | - | - | 51 | -
CCc1cccc2c(C(=O)COC(=O)c3ccc(O)cc3)c[nH]c12 | 87 | - | - | -
COc1ccc(Nc2nc(NCC3CCCO3)c3ccccc3n2)c(OC)c1 (configuration not stated) | - | - | 100 | -
CCn1cnc2scc(-c3ccccc3)c2c1=O | - | - | - | -
CN(CC1CCOCC1)C(=O)CC1C(=O)NCCN1Cc1cccc(Oc2ccccc2)c1 (configuration not stated) | - | - | - | -
